Experimental data from PubChem BioAssay (NCATS).
Results filed as inconclusive are left out. A call without a number means that no potency is given here. Activity calls are given as the source filed them. Calls come from the whole dose curve; as a rule, active = well fitted curve in the direction sought with a large enough effect; inconclusive = small, poorly fitted or top-dose-only effect, or another doubt; inactive = no such curve, though single readings can be large; an effect the other way counts as inactive or inconclusive.

Key:
[1] = biological target: N-terminal Xaa-Pro-Lys N-methyltransferase 1 (Homo sapiens) (UniProt Q9BV86); experiment: qHTS Assay for Inhibitors of N-terminal methyltransferase 1 (NTMT1): LOPAC validation of the NTMT1 SAHH-coupled ThioGlo3 Assay (AID 1347143);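 note: SAH from peptide methylation measured as thiol fluorescence via SAHH coupling and ThioGlo3; nearly all actives have a fitted effect of over 70% in size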; note: potency is the fitted concentration of half-maximal effect
Method in brief: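 In this qHTS pilot against the LOPAC set, 125nM NTMT1 met compounds tested at multiple concentrations, and fluorescence was normalized to background.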

[2] = qHTS of pediatric cancer cell lines to identify multiple opportunities for drug repurposing: Confirmatory screen for RD cells (AID 1347124);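 note: cells exposed to compound for 48 h before viability readout; nearly all actives have a fitted effect of over 65% in size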; note: potency is the fitted concentration of half-maximal effect
Method in brief: (§1)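 Cells (500-1,000/well) in growth media were settled 5 h at 37 degrees C, then given compounds for 48 h. Viability was read as CellTiter-Glo luminescence. Primary runs used MIPE at 11 points (0.78 nM-46 µM) and NPC at 8 points (0.59 nM-46 µM); follow-ups used 11 points.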

[3] = qHTS of pediatric cancer cell lines to identify multiple opportunities for drug repurposing: Confirmatory screen for Rh18 cells (AID 1347125); note: nearly all actives have a fitted effect of over 55% in size; note: potency is the fitted concentration of half-maximal effect
Method in brief: as §1

[4] = qHTS of pediatric cancer cell lines to identify multiple opportunities for drug repurposing: Confirmatory screen for Rh30 cells (AID 1347126); note: nearly all actives have a fitted effect of over 55% in size; note: potency is the fitted concentration of half-maximal effect
Method in brief: as §1

[5] = qHTS of pediatric cancer cell lines to identify multiple opportunities for drug repurposing: Confirmatory screen for Saos-2 cells (AID 1347127); conditions: Saos-2 osteosarcoma cell viability; note: potency is the fitted concentration of half-maximal effect; nearly all actives have a fitted effect of over 60% in size
Method in brief: as §1

[6] = qHTS of pediatric cancer cell lines to identify multiple opportunities for drug repurposing: Confirmatory screen for OHS-50 cells (AID 1347128);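 note: compound exposure lasted 48 h at 37 degrees C; nearly all actives have a fitted effect of over 55% in size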; note: potency is the fitted concentration of half-maximal effect
Method in brief: as §1

[7] = test system: Zika virus NS2B-NS3 protease; experiment: Primary screen GU AMC qHTS for Zika virus inhibitors (AID 1347154); note: nearly all actives have a fitted effect of over 70% in size; note: potency is the fitted concentration of half-maximal effect
Method in brief: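 Unlinked Zika NS2B hydrophilic domain/NS3 protease domain noncovalent complex (25 nM final) in 10 mM Tris-HCl pH 8.0, 0.01% Tween 20, with AMC peptide substrate. Fluorescence (ex 340, em 450 nm) change over 15 min, room temperature; percent inhibition fitted to 4-parameter Hill equation.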

[8] = qHTS of pediatric cancer cell lines to identify multiple opportunities for drug repurposing: Confirmatory screen for Rh41 cells (AID 1347123);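 note: 48 h compound exposure; nearly all actives have a fitted effect of over 60% in size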; note: potency is the fitted concentration of half-maximal effect
Method in brief: as §1

[9] = qHTS of pediatric cancer cell lines to identify multiple opportunities for drug repurposing: Confirmatory screen for SK-N-SH cells (AID 1347129);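 note: cells exposed to compound for 48 h before viability read; nearly all actives have a fitted effect of over 60% in size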; note: potency is the fitted concentration of half-maximal effect
Method in brief: as §1

[10] = test system: Zika virus NS2B-NS3 protease (unlinked); experiment: Optimization of GU AMC qHTS for Zika virus inhibitors: Unlinked NS2B-NS3 protease assay (AID 1347151); note: series mostly up to about 52 µM; nearly all actives have a fitted effect of over 80% in size
Method in brief: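 Unlinked protease (25 nM final); buffer 10 mM Tris-HCl pH 8.0 + 0.01% Tween 20; AMC substrate; 15 min RT, dark; Δfluorescence normalized to no-inhibitor/no-enzyme controls; 4-parameter Hill fit.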

N-terminal Xaa-Pro-Lys N-methyltransferase 1 (Homo sapiens), sequence (Q9BV86 whole entry, looked up): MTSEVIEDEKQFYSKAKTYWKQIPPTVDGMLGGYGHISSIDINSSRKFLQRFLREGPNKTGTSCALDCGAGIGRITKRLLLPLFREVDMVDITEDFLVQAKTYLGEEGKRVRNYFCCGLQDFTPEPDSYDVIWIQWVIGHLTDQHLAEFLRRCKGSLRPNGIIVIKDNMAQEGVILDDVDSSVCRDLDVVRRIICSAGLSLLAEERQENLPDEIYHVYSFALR

**Q.** Which Potency [1] does the source give for `C[N+](C)(C)CCOP(=O)(O)OP(=O)([O-])OC[C@H]1O[C@@H](n2ccc(N)nc2=O)[C@H](O)C1O` (some centres undefined) here?
**A.** Its Potency is “inactive”.

**Q.** Which results are given for `COC(=O)Nc1nc2ccc(C(=O)C3CC3)cc2[nH]1`?
**A.** Potency [2]: 2.33 µM (active); Potency [3]: inactive; Potency [4]: inactive; Potency [5]: 1.31 µM (active); Potency [6]: 1.31 µM (active); Potency [7]: inactive

**Q.** For `OCC1O[C@H]([S-])C(O)[C@@H](O)[C@@H]1O.[Au+]` (some centres undefined), which Potency [1] is on record?
**A.** The Potency was “inactive”.

**Q.** With `NC(=O)C1=CN(C2OC(COP(=O)(O)OP(=O)(O)OC[C@H]3O[C@@H](n4cnc5c(N)ncnc54)[C@H](OP(=O)(O)O)C3O)C(O)C2O)C=CC1` (some centres undefined) as the compound, how does the Potency [1] read?
**A.** Its Potency is “inactive”.

**Q.** What does the source list for `CCOC(=O)c1ccccc1O`?
**A.** Potency [8]: inactive; Potency [6]: inactive; Potency [9]: inactive; Potency [7]: inactive

**Q.** For `O=C(/C=C/c1ccc(O)cc1)c1ccc(O)cc1O`, which Potency [1] is on record?
**A.** The Potency was 44.7 µM (active).

**Q.** For `Cc1cc2c(cc1Cl)N(C(=O)Nc1ccc(Oc3cccnc3C)nc1)CC2`, which Potency [1] is on record?
**A.** The Potency was 8.91 µM (active).

**Q.** Which results are given for `COc1cccc2c1C(=O)c1c(O)c3c(c(O)c1C2=O)C[C@@](O)(C(=O)CO)C[C@@H]3O[C@H]1C[C@H](N)[C@H](O[C@@H]2CCCCO2)[C@H](C)O1`?
**A.** Potency [8]: 2.93 µM (active); Potency [4]: 5.85 µM (active); Potency [9]: 2.35 µM (active)

**Q.** With `Oc1ccccc1O` as the compound, how does the Potency [1] read?
**A.** Its Potency is 44.7 µM (active).

**Q.** With `[O-][n+]1ccccc1SSc1cccc[n+]1[O-]` as the compound, how does the Potency [2] read?
**A.** The Potency was “inactive”.

**Q.** What about the Potency [5] of the same compound?
**A.** The Potency was 1.82 µM (active).

**Q.** And the Potency [9]?
**A.** Its Potency is 3.23 µM (active).

**Q.** And the Potency [7]?
**A.** The Potency was “inactive”.

**Q.** Which Potency [1] does the source give for `O=[N+]([O-])c1ccc(CSc2ncnc3c2ncn3[C@@H]2O[C@H](CO)C(O)[C@H]2O)cc1` (some centres undefined) here?
**A.** The Potency was “inactive”.

**Q.** Which Potency [1] does the source give for `CCCCC#Cc1nc(NC)c2ncn([C@@H]3O[C@H](CO)[C@@H](O)C3O)c2n1` (some centres undefined) here?
**A.** The Potency was 39.8 µM (active).

**Q.** With `CCC(CO)Nc1nc(NCc2ccccc2)c2ncn(C(C)C)c2n1` (centres undefined) as the compound, how does the Potency [1] read?
**A.** Its Potency is “inactive”.

**Q.** Which Potency [1] does the source give for `N=c1ccn2c(n1)O[C@H]1C(O)[C@@H](CO)O[C@H]12` (some centres undefined) here?
**A.** The Potency was “inactive”.

**Q.** Which Potency [1] does the source give for `CCOC(=O)C1=C(C)NC(C)=C(C(=O)OCC)C1c1c(F)c(F)c(F)c(F)c1F` here?
**A.** Its Potency is 79.4 µM (active).

**Q.** With `Nc1nc(Cl)nc2c1ncn2[C@@H]1O[C@H](CO)C(O)[C@H]1O` (some centres undefined) as the compound, how does the Potency [1] read?
**A.** Its Potency is “inactive”.

**Q.** For `CNC(=O)[C@H]1O[C@@H](n2cnc3c(NCc4ccc(N)cc4)ncnc32)[C@H](O)C1O` (some centres undefined), which Potency [1] is on record?
**A.** Its Potency is “inactive”.

**Q.** With `Nc1ccc([N+](=O)[O-])cc1O` as the compound, how does the Potency [8] read?
**A.** The Potency was “inactive”.

**Q.** What about the Potency [3] of the same compound?
**A.** The Potency was “inactive”.

**Q.** And the Potency [4]?
**A.** Its Potency is “inactive”.

**Q.** And the Potency [6]?
**A.** Its Potency is “inactive”.

**Q.** And the Potency [9]?
**A.** The Potency was “inactive”.

**Q.** And the Potency [7]?
**A.** Its Potency is “inactive”.

**Q.** Which Potency [8] does the source give for `CN(C)c1ccc(C(=C2C=CC(=[N+](C)C)C=C2)c2ccccc2)cc1` here?
**A.** The Potency was 0.414 µM (active).

**Q.** What about the Potency [2] of the same compound?
**A.** Its Potency is 1.31 µM (active).

**Q.** What about the Potency [3] of the same compound?
**A.** Its Potency is 1.04 µM (active).

**Q.** And the Potency [4]?
**A.** The Potency was 0.104 µM (active).

**Q.** What about the Potency [5] of the same compound?
**A.** The Potency was 0.522 µM (active).

**Q.** What about the Potency [6] of the same compound?
**A.** Its Potency is 2.61 µM (active).

**Q.** And the Potency [9]?
**A.** The Potency was 1.32 µM (active).

**Q.** What about the Potency [7] of the same compound?
**A.** The Potency was “inactive”.

**Q.** For `COc1cccc(C(=O)NCCN2CCN(c3ccc(Cl)cc3)CC2)c1`, which Potency [1] is on record?
**A.** Its Potency is “inactive”.

**Q.** With `COC(=O)c1nc(Cl)c(Cl)nc1N` as the compound, how does the Potency [8] read?
**A.** Its Potency is 1.31 µM (active).

**Q.** And the Potency [2]?
**A.** The Potency was 2.61 µM (active).

**Q.** What about the Potency [3] of the same compound?
**A.** Its Potency is 20.8 µM (active).

**Q.** What about the Potency [4] of the same compound?
**A.** The Potency was 16.5 µM (active).

**Q.** And the Potency [5]?
**A.** Its Potency is 2.61 µM (active).

**Q.** And the Potency [6]?
**A.** Its Potency is 18.5 µM (active).

**Q.** And the Potency [9]?
**A.** Its Potency is 4.69 µM (active).

**Q.** What about the Potency [7] of the same compound?
**A.** The Potency was 10 µM (active).

**Q.** Which Potency [1] does the source give for `C=C[C@H]1CN2CC[C@@H]1C[C@H]2[C@H](O)c1ccnc2ccc(OC)cc12` here?
**A.** The Potency was 56.2 µM (active).

**Q.** Which Potency [1] does the source give for `CC(C)(C)NCC(O)COc1nsnc1N1CCOCC1` (centres undefined) here?
**A.** Its Potency is “inactive”.

**Q.** Which Potency [1] does the source give for `COc1ccc(NC(=O)/C=C/c2ccc(Cl)cc2)cc1` here?
**A.** The Potency was “inactive”.

**Q.** Which Potency [1] does the source give for `OC[C@H]1O[C@@H](n2cnc3c(NC4CCCC4)ncnc32)[C@H](O)C1O` (some centres undefined) here?
**A.** Its Potency is “inactive”.

**Q.** With `O=C(O)CCCC[C@@H]1CCSS1` as the compound, how does the Potency [1] read?
**A.** Its Potency is “inactive”.

**Q.** For `c1ccc(-c2ccccn2)nc1`, which Potency [1] is on record?
**A.** Its Potency is “inactive”.

**Q.** For `Nc1nc(SCc2ccc([N+](=O)[O-])cc2)c2ncn([C@@H]3O[C@H](CO)C(O)[C@H]3O)c2n1` (some centres undefined), which Potency [1] is on record?
**A.** Its Potency is “inactive”.

**Q.** With `N=C1N=C(N)c2cc3ccccc3cc21` as the compound, how does the Potency [8] read?
**A.** The Potency was 30.2 µM (active).

**Q.** And the Potency [2]?
**A.** Its Potency is “inactive”.

**Q.** And the Potency [4]?
**A.** The Potency was 47.9 µM (active).

**Q.** What about the Potency [6] of the same compound?
**A.** Its Potency is 42.7 µM (active).

**Q.** And the Potency [9]?
**A.** The Potency was 38.2 µM (active).

**Q.** And the Potency [7]?
**A.** The Potency was 23.3 µM (active).

**Q.** For `NC(CCCP(=O)(O)O)C(=O)O` (centres undefined), which Potency [1] is on record?
**A.** The Potency was “inactive”.

**Q.** With `Nc1ncnc2c1ncn2[C@@H]1O[C@H](CO)C(O)[C@H]1O` (some centres undefined) as the compound, how does the Potency [1] read?
**A.** Its Potency is 2.24 µM (active).

**Q.** What does the source list for `CCCSc1ccc2nc(NC(=O)OC)[nH]c2c1`?
**A.** Potency [8]: 1.12 µM (active); Potency [2]: 2.51 µM (active); Potency [5]: 1.58 µM (active); Potency [6]: 2.51 µM (active); Potency [9]: 6.31 µM (active); Potency [7]: inactive

**Q.** With `O=C(/C=C/c1ccc(O)c(O)c1)OCCc1ccccc1` as the compound, how does the Potency [1] read?
**A.** Its Potency is 35.5 µM (active).

**Q.** For `Oc1c(Br)cc(Br)c2cccnc12`, which Potency [3] is on record?
**A.** Its Potency is “inactive”.

**Q.** What about the Potency [6] of the same compound?
**A.** The Potency was “inactive”.

**Q.** And the Potency [7]?
**A.** Its Potency is “inactive”.

**Q.** Which Potency [1] does the source give for `O=C(CCCCCN1CCN(c2ccccc2-c2ccccc2)CC1)NC1CCCc2ccccc21` (centres undefined) here?
**A.** The Potency was 79.4 µM (active).

**Q.** With `CNC(=O)[C@H]1O[C@@H](n2cnc3c(NCc4cccc(I)c4)ncnc32)[C@H](O)C1O` (some centres undefined) as the compound, how does the Potency [1] read?
**A.** The Potency was “inactive”.

**Q.** Which Potency [1] does the source give for `CC(C)Cc1ccc([C@H](C)C(=O)O)cc1` here?
**A.** The Potency was “inactive”.

**Q.** With `CC[C@@H](C)[C@H]1O[C@]2(CC[C@@H]1C)C[C@@H]1C[C@@H](C/C=C(\C)[C@@H](O[C@H]3C[C@H](OC)[C@@H](O[C@H]4C[C@H](OC)[C@@H](O)[C@H](C)O4)[C@H](C)O3)[C@@H](C)/C=C/C=C3\CO[C@@H]4[C@H](O)C(C)=C[C@@H](C(=O)O1)[C@]34O)O2` as the compound, how does the Potency [1] read?
**A.** The Potency was “inactive”.

**Q.** Which Potency [1] does the source give for `NCCSSCCN` here?
**A.** Its Potency is “inactive”.

**Q.** And the Potency [10]?
**A.** Its Potency is “inactive”.
